This passage reports activity change results from PubChem BioAssay AID743279 (National Center for Advancing Translational Sciences (NCATS), 2014).

Hit rate of the full screen: of about 360,000 compounds, about 17,000 (4.7%) were called active. About 5% were inconclusive and are not listed. The sample holds actives, similar compounds and a random draw of the others, so the mix is not that of the screen. Values without a mark were called inactive. Cut-off read from the data, not from the text of the source: active = activity change below about -50%; inconclusive = mostly about -30% to -49%; inactive = weaker than that.
% is set by controls: 0 for no effect and ±100 for the full control effect.

The nature of this assay: qHTS for Inhibitors of Inflammasome Signaling: IL-1-beta AlphaLISA Primary Screen. Conditions: THP-1 LPS/ATP IL-1B secretion, 16 h; at 57.5 µM, hits give low values. An outline of the steps:
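THP-1 cells pretreated 1 hr with compounds (up to 57.5 uM final), then stimulated with LPS (250 ng/mL final) plus ATP (1.25 mM final); secreted IL-1B measured by AlphaLISA after 16 hr, decreased signal indicating inhibition.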
For orientation: In qHTS, concentration-response curves come from the screen itself.
As for `O=C(/C=C/c1ccco1)NC(=S)Nc1ccccc1Br`, the activity change was -18.4%. With `Cc1ccc(Cn2cc(C(=O)NN)c(=O)c3ccc(F)cc32)cc1`, the activity change is -11.4%. Turning to `CC(=O)c1cccc(-c2cnc3c(NC=O)cc(-c4ccccc4Oc4ccccc4)cn23)c1`, the activity change was 98.2%.

Consider `Cc1[nH]c(=O)c(C(=O)/C=C/c2ccccc2)c2c1CCCC2`, for which the activity change was -98.3% (active). `COc1ccc(-c2ccc3[nH]c4c(c3c2)CCN2C[C@H]3[C@H](C)ON(C)[C@H]3C[C@@H]42)cc1`: the activity change was -18.3%.

Take `CCc1nc2c(OCc3ccc(Cl)cc3Cl)cccn2c1N(C)C(=O)C(C)C`: the activity change was -84.1% (active). Turning to `N=C1C(c2nc3ccccc3s2)=C(O)CN1NC(=O)c1ccc([N+](=O)[O-])cc1`, the activity change was -90.6% (active). For the molecule `CCS(=O)(=O)Nc1cccc(-c2cc(-c3ccccc3)c3cc(C)ccc3n2)c1`, the activity change is -99.4% (active). For `Cc1ccc(C)c(NC(CC(=O)c2ccccc2)C(=O)OCC(=O)c2cccs2)c1` (configuration not stated), the activity change was 7.47%. In the case of `CC1(C)CCSC(/C=C/c2ccccc2)=N1`, the activity change was -102% (active). Regarding `CCCCCCN1C[C@@H](O)[C@H](n2cc(COC(=O)c3ccccc3)nn2)C[C@@H]1c1ccc(Cl)cc1`, the activity change was 6.67%. Regarding `O=C(Nc1ccc(N2C(=O)c3cccc4cccc(c34)C2=O)cc1)c1ccc(N2CCCCC2)c([N+](=O)[O-])c1`, the activity change was -6.25%. Then `COCOCCn1cc(CN2CCS(=O)(=O)N(Cc3ccc(-c4cccc(N(C)C)c4)cc3)C(CC(C)C)C2=O)nn1` (configuration not stated), with -1.55%.

With `COc1ccc([C@H]2CC(=O)C[C@@H](CCn3cc(CC4CCCC4)nn3)O2)cc1`, the activity change is 10.9%. The same measure for `Oc1ccccc1-c1cc(-c2ccc(Cl)cc2)n[nH]1`: -71.3% (active); for `CC(=O)Nc1c(-c2ccc(C)cc2)nc2ccc(Cl)cn12`: 13.6%; for `O=C1CCC/C(=N\NC(=O)NC2CCCCC2)C1`: -10.6%. Then `CCOC1=C2CN(S(=O)(=O)c3ccc(C)cc3)[C@H](c3cccs3)C[C@H]2[C@H]2C(=O)N(c3ccccc3)C(=O)[C@H]2C1`, with 91.6%; and `Cc1ccsc1C(=O)OCC(=O)c1cc(C)n(CC2CCCO2)c1C` (configuration not stated), with 33.5%; and `C=CCn1c(SCC(=O)CC(=O)OCC)nc2cc(C(=O)N3CCC(C(N)=O)CC3)ccc2c1=O`, with -3.87%.

For the molecule `Cc1nc(CN2CCN(C(=O)CCc3nnc(Cc4c[nH]c5ccccc45)o3)CC2)cs1`, the activity change is 21.5%. As for `CCS(=O)(=O)N1CCN(C(=O)c2cccs2)CC1`, the activity change was 38.7%.

Take `COc1ccc(C(C(=O)NCc2ccccc2)N(Cc2cccs2)C(=O)c2cnccn2)cc1` (configuration not stated): the activity change was 3.36%. `NC(=S)NN=C1CCCC(C(F)(F)F)C1` (configuration not stated): the activity change was 4.88%. Regarding `Cc1cc(C)cc(Oc2nc3c(C)cccn3c(=O)c2/C=C(\C#N)C(=O)NC2CCS(=O)(=O)C2)c1` (configuration not stated), the activity change is -109% (active).

For `Cc1ccc(Cn2cc(CN3CC(N4CCN(C)CC4)CS3(=O)=O)nn2)cc1` (configuration not stated), the activity change is 1.38%. As for `CCC(C)NCCOCCOc1ccc(Br)cc1C` (configuration not stated), the activity change is -17.9%. Take `Cc1ccc(C)c(OCCC(=O)OCC(=O)N2CCN(c3ccccc3)CC2)c1`: the activity change was -2.33%.

For the molecule `COC(=O)c1ccc(CSc2nnc(N)s2)o1`, the activity change is -16.4%. For the molecule `CN(C)CCNc1ccc(-c2n[nH]c(=O)c3ccccc23)cc1[N+](=O)[O-]`, the activity change was -56.7% (active).

With `O=C(CSC1=NCCS1)Nc1nc(-c2ccccc2)cs1`, the activity change is -4.52%. On to `O=C(c1ccc(CSc2ccccc2)cc1)N1CCCCCC1`, for which the activity change was -19.7%. For `COc1ccc(-c2cc(NC=O)c3ncc(-c4cc(OC)c(OC)c(OC)c4)n3c2)c(OC)c1`, the activity change was 39.1%. `Cc1ccnc(NC(=O)c2ccoc2C)c1`: the activity change is -8.69%. With `COc1ccc(OC)c(NC(=O)c2cc(-c3cc(F)ccc3OCC3CCCO3)n[nH]2)c1` (configuration not stated), the activity change is 0%.

Regarding `CC1CC(C)CN(CC(=O)N2c3ccccc3CCc3ccccc32)C1` (configuration not stated), the activity change is -6.12%. For `COc1ccc(CN(C)C(=O)Cc2ccsc2)c(OC)c1OC`, the activity change was 40.4%.

On to `CC1CCCN(CCOCCOc2ccccc2-c2ccccc2)C1` (configuration not stated), for which the activity change was -6.75%. The same measure for `O=C(c1ccc(N2CCOCC2)c([N+](=O)[O-])c1)N1CCN(S(=O)(=O)c2cccs2)CC1`: -0.922%; for `COc1ccc([C@H]2N[C@]3(CCCN(CC4CCCCC4)C3=O)[C@H]3C(=O)N(C)C(=O)[C@@H]23)cc1`: -15%; for `N#C/C(=C(\O)CCl)c1nnc2n1CCCCC2`: 4.27%. The same measure for `COc1cc(CN2CCCN(C)CC2)c([N+](=O)[O-])cc1OC`: 26.5%.

`OCCN1CCN(c2nnc(-c3ccccc3)c3ccccc23)CC1`: the activity change is 23.6%. As to `CCOC(=O)c1ccc(COC(=O)c2cc(=O)[nH]c3ccccc23)o1`, the activity change is -68.1% (active). Take `COC(=O)C1=CN(Cc2ccc(OC)c(OC)c2)C=C(C(=O)OC)C1c1cccs1`: the activity change is 17.5%. With `COc1ccc(CC2(CO)CCN(Cc3cnn(C)c3)CC2)cc1`, the activity change is 12.5%. For `CCCCCn1nnnc1-c1nc2cc3ccccc3cc2[nH]c1=O`, the activity change is 1.49%. The same measure for `O=C(OC(C(=O)NC1CCCC1)c1ccc(F)cc1)c1ccno1` (configuration not stated): -4.45%; for `CC1(C(=O)NS(=O)(=O)c2ccc3ccccc3c2)CCN1C(=O)C1(c2ccc(Cl)cc2)CCC1` (configuration not stated): 53.2%. Turning to `O=C1[C@H]2[C@@H](c3ccc(Cl)cc3)N3C(=O)N(c4cccc(F)c4)C(=O)[C@@]3(Cc3ccccc3)[C@H]2C(=O)N1C1CCCCC1`, the activity change was -4.9%. Then `COc1ccc(S(=O)(=O)N2CCCCC2c2cc(C(=O)NCc3ccc(F)cc3)no2)cc1` (configuration not stated), with -1.6%; and `Cc1cc(C)nc(S/C=C/C(=O)c2ccccc2)n1`, with -104% (active). As for `O=C1CCC/C=C/C[C@@H](CC(=O)N(CCO)Cc2ccccc2)C(=O)NC[C@H](c2ccccc2)O1`, the activity change is -15.8%. As to `OC[C@@H]1CN(Cc2cccs2)C[C@H](n2cnc3c(NC4CCCC4)ncnc32)O1`, the activity change was -3.1%. For `O=C(NCC(O)c1nc2ccccc2[nH]1)c1ccc(Br)cc1` (configuration not stated), the activity change is 1.41%. Then `CCCCCC(=O)N1C[C@H](O)[C@@H](n2cc(COC(=O)c3ccccc3)nn2)C[C@@H]1c1ccc(C)cc1`, with -14.9%; and `Cc1ccc2c(c1)C1CN(C)CCC1N2C(=S)Nc1ccc(OC(F)F)cc1` (configuration not stated), with -62.4% (active).
